Gal4-VP16 FLuc = inhibits Gal4-VP16 luciferase reporter, ROR gamma counter-screen. Potency, µM (top dose mostly 53.6 µM), without a hit: top-dose activity, negative = inhibition, hits mostly inhibitors. Drosophila S2 Gal4-VP16 UAS-luciferase, luminescence, 20 h. AID 2546. 310,000 compounds, 3.5% hits;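 note: Gal4-VP16 expression switched on by copper sulfate through the metallothionein promoter; nearly all actives have a fitted effect of over 50% in size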
DT40 TDP1 CPT = DT40-hTDP1 cell growth loss with CPT; 420,000 compounds, 12% hits; Potency, µM (highest dose often 46.2 µM), without a hit: at the highest dose activity change, negative = growth inhibition, actives largely listed as inhibitors; chicken DT40 Tdp1-/-;hTDP1 cells + 20 nM CPT, ATP luminescence, 48 h; AID 686979; note: nearly all actives have a fitted effect of over 55% in size
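Chicken DT40 Tdp1-/- cells stably complemented with human TDP1 were seeded at 400 cells/well in medium containing 20 nM camptothecin, exposed to pin-transferred compounds, and grown at 37 °C for at least 48 hr. Viability was read as ATP luminescence.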
DT40 TDP1 no CPT = qHTS for Inhibitors of human tyrosyl-DNA phosphodiesterase 1 (TDP1): qHTS in cells in absence of CPT. AID 686978, 2013. DT40 Tdp1-/- hTDP1 cells, no CPT, ATP luminescence, 48 h. Potency, µM (titrated, usually from 46.2 µM), for inactives: top-dose activity change, negative = growth inhibition, actives largely listed as inhibitors. 420,000 compounds, 15% hits; note: nearly all actives have a fitted effect of over 55% in size
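Cells were dispensed at 400 per well, compounds added by pin tool, plates incubated ≥48 hr at 37 °C, then CellTiter-Glo added for 30 min at room temperature before luminescence reading. Line: DT40 Tdp1-/- complemented with hTDP1; camptothecin omitted.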
TDP1 block = blocks human tyrosyl-DNA phosphodiesterase 1. recombinant TDP1, AlphaScreen DNA substrate cleavage. Potency, µM (titrated, usually from 130 µM), for the others: at the top dose activity change, negative = inhibition, usual class: inhibitors. 350,000 compounds, 0.28% hits; note: nearly all actives have a fitted effect of over 40% in size
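Enzyme-compound mixtures sat 15 min at room temperature, followed by a 5 min reaction with 15 nM final substrate and 10 min with AlphaScreen beads. Recombinant human Tdp1 was used at 1 nM final.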
RORgamma inh = ROR gamma (mouse) transcription inhibition | P51450 | Drosophila S2 Gal4-RORgamma UAS-luciferase reporter, 20 h | Potency, µM (doses to about 53.6 µM), for inactives: at the highest dose activity change, negative = inhibition, most hits filed as inhibitors | 310,000 compounds, 5.4% hits | AID 2551; note: nearly all actives have a fitted effect of over 60% in size
Target sequence (P51450 whole entry, looked up, the tested form may be a part): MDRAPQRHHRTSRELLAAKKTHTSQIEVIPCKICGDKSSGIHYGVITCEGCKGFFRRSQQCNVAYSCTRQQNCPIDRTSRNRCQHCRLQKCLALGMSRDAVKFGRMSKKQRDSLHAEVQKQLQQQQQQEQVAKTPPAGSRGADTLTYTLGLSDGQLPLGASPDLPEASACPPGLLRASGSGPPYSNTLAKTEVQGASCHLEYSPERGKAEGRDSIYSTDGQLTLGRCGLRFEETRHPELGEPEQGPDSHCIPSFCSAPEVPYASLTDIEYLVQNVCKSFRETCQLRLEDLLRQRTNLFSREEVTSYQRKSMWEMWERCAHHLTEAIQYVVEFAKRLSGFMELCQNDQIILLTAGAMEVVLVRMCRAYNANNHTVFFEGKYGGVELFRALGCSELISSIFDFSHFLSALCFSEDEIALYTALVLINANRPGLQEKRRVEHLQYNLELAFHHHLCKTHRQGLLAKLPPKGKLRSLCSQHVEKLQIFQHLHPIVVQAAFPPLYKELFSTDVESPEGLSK
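A Gal4/UAS one-hybrid system in insect cells: metallothionein-promoter Gal4–ROR gamma fusion plus Photinus luciferase reporter. Copper sulfate 700 uM final, 20 hr ambient incubation, luminescent detection after 10 min with reagent.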
* marks the source's active call; other numbers are inactive results; u = inconclusive; x = no result given; ! = not confirmed by another sample; [ ] = dose if it differs, or a comment. Most compounds without a hit are left out; they make up all but 19% or so of the library. Calls come from the whole dose curve; as a rule, active = well fitted curve in the direction sought with a large enough effect; inconclusive = small, poorly fitted or top-dose-only effect, or another doubt; inactive = no such curve, though single readings can be large; an effect the other way counts as inactive or inconclusive. % is set by controls: 0 for no effect and ±100 for the full control effect; potency is the fitted concentration of half-maximal effect.

SMILES | Gal4-VP16 FLuc | DT40 TDP1 CPT | DT40 TDP1 no CPT | TDP1 block | RORgamma inh
Cn1c(N2CCN(C(=O)NCc3ccccc3)CC2)nc2ccccc21 | -3% | u | -21% | 0% | 9%
Cc1ccc(S(=O)(=O)c2nnn3c2nc(N2CCC(C(N)=O)CC2)c2ccccc23)cc1C | -4% | 5% | 7% | 5% | -9%
O=C(Nc1cccnc1)C1CCCN(S(=O)(=O)c2ccccc2)C1 (stereo not given) | 3% | -22% | -19% | 4% | 32%
CC(C)NC(=O)Nc1cccc2c1O[C@H](CN(C)S(=O)(=O)c1ccccc1)[C@@H](C)CN([C@H](C)CO)C2=O | x | -11% | -10% | 1% | x
CCCCCCCC[N+](C)(C)CCCCCCCC | x | 1.7µM* | 1.5µM* | x | x
CCOC(=O)c1c(C2CC2)csc1NC(C)=O | -7% | -7% | u | -2% | 28%
COc1ccc(Oc2c(C(F)(F)F)oc3c(CN4CCCC(C)C4)c(O)ccc3c2=O)cc1 (stereo not given) | x | u | u | 4% | x
Cn1c(NN)nc2sc3c(c2c1=O)CC(C)(C)OC3 | 3.5µM* | u | u | -8%[56.1 µM] | 1.4µM*
c1ccc(CNc2nc(-c3ccccn3)nc3ccccc23)cc1 | 3.5µM* | 3.7µM* | 3.7µM* | x | 2.5µM*
COCCN1Cc2cccc(C(=O)NCc3cccs3)c2C1=O | -2% | -18% | 20% | -3% | 21%
COc1ccc(CN(C)Cc2nc(Cc3ccccc3Cl)no2)cc1OC | u | u | u | 0% | 37%
CC(=O)N1CCc2c(sc3c2c(=O)n(CCc2ccccc2)c(=O)n3Cc2ccccc2C)C1 | x | 15µM* | 16µM* | 4% | x
CCOC(=O)N1CCc2[nH]c3ccc(C)cc3c2C1 | 0% | 15µM* | 23µM* | -6% | -2%
COC(=O)c1ccc(N)c(N=CC2=C(O)CC(C)(C)CC2=O)c1 | u | 2% | u | 8% | 13µM*
COc1ccc(OCC(=O)NCc2ccc3c(c2)CCN3C(=O)c2cccc(C)c2)cc1 | x | 1.8µM* | 1.8µM* | 5% | x
C=C(C)CNC(=S)Nc1cccc2cnccc12 | -23% | -6% | u | 5% | -18%
Cc1ccc(C)c(CNC(=O)c2sc3ncnc(N(C)C4CCCCC4)c3c2C)c1 | x | 23µM* | u | 0% | x
CC1(C)CC(=O)C(C=Nc2cc(C(=O)c3ccccc3)ccc2N)=C(O)C1 | u | -3% | -22% | 9% | 7.9µM*
COc1ccc2[nH]c(=O)c(CN(Cc3cccs3)S(=O)(=O)c3c(C)ccc4nsnc34)cc2c1 | -3% | 4.1µM* | 18µM* | 4% | 1%
CC(=O)Nc1ccc2c(c1)n(C)c(=O)n2C | 0% | 3% | -3% | 3% | -1%
COc1ccccc1-n1c(=O)c2c3c(sc2n(Cc2ccccc2F)c1=O)CN(C(C)=O)CC3 | x | -22% | -9% | 5% | x
Cc1ccc(NC(=O)CNC(=O)Cc2cccc3ccccc23)c(O)c1 | x | -2% | -1% | -12% | x
Cc1nc2ccccc2c2c1CC(C(C)(Cl)Br)O2 (stereo not given) | u | 6.5µM* | 3.7µM* | 0% | -39%
CC(C)N(C(=O)Cn1cc(S(=O)(=O)Cc2ccc(Br)cc2)c2ccccc21)C(C)C | x | 23µM* | 16µM* | -3% | x
Cc1ccc(S(=O)(=O)NC2=NCN(C(C)C)CN2)cc1 | 2% | 9% | 9% | x | -27%
SMILES | Gal4-VP16 FLuc | DT40 TDP1 CPT | DT40 TDP1 no CPT | TDP1 block | RORgamma inh
CCN(CCNC(=O)C1CCCN(S(=O)(=O)CC)C1)c1ccccc1 (stereo not given) | -14% | -2% | -2% | -6% | u
O=C(CCCN1C(=O)C(c2ccccc2)Oc2cccnc21)NCc1ccccc1F (stereo not given) | -2% | 16µM* | u | 1% | -3%
Oc1ccc(O)c(C=NNC(=S)NC2CC3CC2C2C=CCC32)c1 (stereo not given) | x | 18µM* | u | x | x
COc1ccccc1CCC(=O)Oc1ccc(C#N)cc1OC | 11µM* | 6% | 24% | 3% | u
COc1ccc(C(C)=O)cc1CSc1nnc(-c2ccccc2O)n1-c1ccccc1 | -13% | u | u | 0% | 2.8µM*
CCN(CC)S(=O)(=O)c1ccc2c(c1)N(CC(=O)NCCCN1CCN(c3cc(Cl)ccc3C)CC1)C(=O)CO2 | x | x | x | 9% | x
CCOC(=O)C1CCN(C(=O)c2cc3ccc4cccnc4c3[nH]2)CC1 | x | -29% | -29% | 0% | x
COC(=O)/C(=C/c1ccc(F)cc1)NC(C)=O | -10% | -23% | 5% | 0% | -66%
CC(C)(C)NC(=O)Cn1nnnc1-c1nonc1N | 16% | -14% | -20% | 9% | 16%
O=C(Cc1cccs1)Nc1nncs1 | -1% | 6% | -9% | 1% | 12%
CN(C)c1ccc2c(=O)c3ccccc3oc2n1 | x | -31% | u | x | x
CCC/C=C/c1ccc(CN2C(C(C)C)C(=O)N(Cc3cn(CCC4OCCO4)nn3)CCS2(=O)=O)cc1 (stereo not given) | x | u | 13µM* | x | x
COc1ccc(OC)c(CCNC(=O)C(C)n2c(C)c3cnn(-c4ccccc4)c(=O)c3c2C)c1 (stereo not given) | x | 21µM* | u | 8% | x
CC(=O)OC/C=C(C)/C=C/C=C(C)/C=C/C1=C(C)CCCC1(C)C | 22% | u | 23µM*! | 1% | -6%
Cc1nnc(NC(=O)CSc2ccc(-c3ccco3)nn2)s1 | -9% | -30% | -19% | 45µM* | 0%
O=C(CSc1nc(Nc2ccccc2)nc(N2CCOCC2)n1)Nc1ccc(Br)cc1F | 2% | u | 18µM* | 6% | -8%
Cc1ccc2c(ccn3cc4c(c(=O)n(C)c(=O)n4C)c23)c1 | -6% | -2% | -3% | 0% | 20%
O=C(C1CCCN(S(=O)(=O)c2ccc(F)cc2)C1)N1CCCCCC1 (stereo not given) | -2% | 12µM* | 8.2µM* | 4% | 12%
CCN(CC)CCSc1nc2ccccc2c(=S)n1-c1ccccc1 | -2% | u | 23µM* | 4% | -40%
O=C(Cc1cccs1)Nc1nc(-c2ccc(F)c(F)c2)cs1 | 21% | 8.2µM* | 1.5µM* | 2% | 3%
COc1ccccc1C(CC(=O)Nc1ccc(C)c(C)c1)c1ccc(OC(C)C)cc1 (stereo not given) | 1% | u | 21µM* | -3% | u
Cc1nc2ccc(NS(=O)(=O)c3ccc(F)cc3F)cc2s1 | x | u | u | 1% | x

Compound activity (PubChem BioAssay)
